Where “and” joins values, the source holds several entries; their conditions need not be identical. Equal entries are not always repeated. Screen size: about 300,000 compounds; about 3,700 (1.2%) were called active. Another 20% or so got no clear call; they are omitted. Calls follow the shape of the full dose curve; tested in HEK293 cells. Shown is part of a subset that was picked to be rich in actives. A call without a number means that no potency is given here.
Potency is read from the fitted curve at half-maximal effect.

This assay is described as follows: qHTS for Inhibitors of binding or entry into cells for Lassa Virus. Also: nearly all actives have a fitted effect of over 50% in size. The settings on record: Lassa virus pseudotype entry inhibition, cell reporter; series mostly up to 37.9 µM.
Take `C/C(=N\NC(=S)Nc1ccc(C)cc1)c1cc2ccccc2o1`: the Potency is 6.51 µM (active).

Take `NS(=O)(=O)c1ccc(CNC(=O)c2cccc(S(=O)(=O)N3CCc4ccccc43)c2)cc1`: the Potency result was “inactive”.

Turning to `CS(=O)(=O)c1ccc2nc(NC(=O)c3ccc(N4CCCC4=O)cc3)sc2c1`, the Potency entry was “inactive”.

Take `CCc1cccc(NC(=O)CCC(=O)O)c1`: the Potency result is “inactive”.

On to `O=C(Nc1ccccc1C(=O)Nc1ccncc1)c1ccc([N+](=O)[O-])cc1`, for which the Potency result was “inactive”.

On to `O=C(CC(=O)c1cccnc1)c1ccccc1`, for which the Potency result is “inactive”.

In the case of `S=C(NCC1COc2ccccc2O1)Nc1ccc(Br)cc1` (centres undefined), the Potency entry was “inactive”.

Regarding `O=C(Nc1ccc(NC(=O)c2ccccc2F)cc1)c1ccccc1F`, the Potency result is “inactive”.

On to `CCC(C(=O)Nc1cc(OC)ccc1OC)n1c(=O)c(C(F)(F)F)nc2ccccc21` (centres undefined), for which the Potency entry was “inactive”.

For the compound `COc1cc(/C=C/C2=CC(C)(C)NC(=S)N2)cc(OC)c1OC`, the Potency entry is “inactive”.

On to `CC(=O)Oc1cccc(N2C(=O)C3CC=C(Cl)CC3C2=O)c1` (centres undefined), for which the Potency result is “inactive”.

In the case of `COc1cccc(NC(=O)c2ccc3c(SCC(=O)O)c4c(nc3c2)CCCC4)c1`, the Potency result was “inactive”.

Regarding `CC(C(=O)NC1CCCC1)N1CCN(S(=O)(=O)c2ccccc2Cl)CC1` (centres undefined), the Potency entry was “inactive”.

Turning to `CCn1c(/C=C/c2ccc([N+](=O)[O-])o2)nc2ccccc2c1=O`, the Potency was 3.66 µM (active).

Consider `O=C(NC1CC(=O)N(c2ccccc2)C1)c1ccco1` (centres undefined), for which the Potency entry was “inactive”.

As to `S=C(Nc1ccccc1)Nc1ccc2ccccc2c1`, the Potency result is “inactive”.

As to `NC1=NC(c2ccc([N+](=O)[O-])cc2)N(c2ccc(F)cc2)C(N)=N1` (centres undefined), the Potency entry is “inactive”.

Consider `Cc1cc(C)nc(NC(=O)C(C)N2C(=O)c3ccccc3C2=O)n1` (centres undefined), for which the Potency result is “inactive”.

For the compound `O=C(Nc1cccc(C(=O)NC2CC2)c1)c1ccc(F)c(S(=O)(=O)N2CCOCC2)c1`, the Potency entry is “inactive”.

`O=C(CSc1ncnc2sccc12)N1CCN(C(=O)c2cccs2)CC1`: the Potency entry was “inactive”.

With `CCN(CC)S(=O)(=O)c1ccc(N2CCOCC2)c(NC(=O)C2CSC3(C)CCC(=O)N23)c1` (centres undefined), the Potency entry was “inactive”.

As for `Cc1oc2ncnc(N3CCCCC3)c2c1C(=O)N1CCN(c2cccc(Cl)c2)CC1`, the Potency entry is “inactive”.

On to `O=C(Nc1ncccc1O)c1ccc(S(=O)(=O)N2CCCCCC2)cc1`, for which the Potency entry was “inactive”.

Turning to `CC(=O)N/C(=C/c1ccc(Cl)cc1)C(=O)NCCc1c[nH]c2ccccc12`, the Potency entry is “inactive”.

In the case of `O=C(NCCN1CCN(Cc2ccccc2)CC1)c1cc2c(=O)[nH]c3ccccc3c2s1`, the Potency result was “inactive”.

As for `Cc1cc(C)cc(NC(=S)NCc2ccc(F)cc2)c1`, the Potency entry was “inactive”.

For the compound `c1ccc2c(c1)OCC(CNc1ncnc3nc[nH]c13)O2` (centres undefined), the Potency result was “inactive”.

For the compound `COc1ccc(CCNC(=O)C(Sc2ccccn2)c2ccccc2)cc1OC` (centres undefined), the Potency result is “inactive”.

On to `CC(C)Sc1nc(N)nc2c1ncn2C1OC(CO)C(O)C1O` (centres undefined), for which the Potency entry is “inactive”.

Consider `NC(N)=N/N=C/c1ccc(Cl)c([N+](=O)[O-])c1`, for which the Potency entry was “inactive”.

For `COc1ccc(N2CCN(C(=O)CCNC(=O)c3ccc(Br)cc3)CC2)cc1`, the Potency entry is “inactive”.

Consider `COc1cccc(NC(=O)C/C(C)=N/NC(=O)C2CCCCC2)c1`, for which the Potency result is “inactive”.

As to `O=C(N/N=C/c1ccc(OC(=O)c2ccccc2Cl)cc1)c1ccc(O)cc1`, the Potency entry is “inactive”.

Turning to `CC(=O)c1ccc(S(=O)(=O)N2CCN(c3nc4c(C)c(C)ccc4cc3C#N)CC2)cc1`, the Potency is 18.3 µM (active).

As to `O=C(CNC(=O)c1ccccc1Br)NCCSc1ccc(Br)cc1`, the Potency result was “inactive”.

With `CC(C)(C)c1ccc(C(=O)NCCn2c(N)c(C#N)c3nc4ccccc4nc32)cc1`, the Potency entry was “inactive”.

On to `COc1ccc2c(c1)c(=Cc1ccc(N(C)C)cc1)c1cc(-c3ccccc3)[n+](C)n12`, for which the Potency was 8.91 µM (active).

Regarding `COc1cc2c(cc1O)[C@H](Cc1ccc(Oc3cc(C[C@@H]4NCCc5cc(OC)c(O)cc54)ccc3O)cc1)NCC2`, the Potency entry is “inactive”.

For the compound `COc1ccc(C(=O)COC(=O)c2c(C)noc2C)cc1Cl`, the Potency entry is “inactive”.

On to `CCOc1ccc(C(=O)Nc2ccc3nc4c(c(Nc5ccccc5OC)c3c2)CCCC4)cc1`, for which the Potency is 11.2 µM (active).

Take `CC[C@H]1CN2CCc3cc(OC)c(OC)cc3[C@@H]2C[C@@H]1C[C@H]1NCCc2cc(OC)c(OC)cc21`: the Potency is 580 nM (active) and 184 nM (active).

Regarding `C=C(C)COc1ccc(-c2n[nH]c(C)c2-c2ccccc2OC)c(O)c1`, the Potency is 7.08 µM (active).

For the compound `COc1cc(C(=O)Nn2c(CC(C)C)nc3ccccc3c2=O)cc(OC)c1OC`, the Potency entry was “inactive”.

For `COc1ccc(-c2cc(=O)oc3cc(OC(C)C(=O)Nc4ccc(CN5CCOCC5)cc4)ccc23)cc1` (centres undefined), the Potency result is “inactive”.

Turning to `CS(=O)(=O)N(CC(=O)N1CCc2ccccc2C1)c1ccc(Br)cc1`, the Potency entry is “inactive”.

Regarding `CCOc1ccc2oc(C(=O)N(CC)CC(=O)Nc3ccc(NC(C)=O)cc3)c(C)c2c1`, the Potency result was “inactive”.

On to `CCOC(=O)N1CCN(C(=O)COc2ccc3oc4c(c3c2)CCCC4)CC1`, for which the Potency is 10 µM (active).

On to `Cn1cccc1C(=O)OCC(=O)c1ccc(Br)s1`, for which the Potency entry was “inactive”.

Take `O=C(NCCc1ccco1)c1ccc(OCc2cn3ccccc3n2)cc1`: the Potency entry is “inactive”.

`CCN(CC(=O)Nc1ccccc1OC)C(=O)CC1CC2CCC1C2` (centres undefined): the Potency entry was “inactive”.

Regarding `CC(=O)Nc1cccc(/C(C)=N/NC(=O)c2ccccc2Cl)c1`, the Potency result is “inactive”.

On to `O=C(Nc1nnc(S(=O)(=O)N2CCCc3ccccc32)s1)c1cccc(F)c1`, for which the Potency entry is “inactive”.

With `CCCCN1CC(COc2ccccc2)Oc2cccc(F)c2S1(=O)=O` (centres undefined), the Potency entry was “inactive”.

For `CCCn1nc(C(=O)OCc2nc(N)nc(Nc3ccccc3C)n2)c2ccccc2c1=O`, the Potency entry was “inactive”.

For the compound `CN(c1ccccc1)S(=O)(=O)c1ccc(Cl)c(C(=O)OCC(N)=O)c1`, the Potency entry was “inactive”.

Turning to `CCOc1ccccc1NC(=S)C(=C([O-])c1ccc2c(c1)OCCO2)[n+]1ccc(CC)cc1`, the Potency entry was “inactive”.

As for `CN(Cc1ccccc1)C(=O)CSc1nc2ccccc2[nH]1`, the Potency entry is “inactive”.

As to `CC(C)(C)CC(C)(C)NCC(O)COCCOc1ccc(Br)cc1` (centres undefined), the Potency is 13 µM (active).

`CCC/C=C(\CCC)C(NC(=O)Cc1ccccc1)c1ccc(C(=O)OC)cc1` (centres undefined): the Potency is 6.51 µM (active).

On to `COc1ccc(C(=O)ON=C2c3ccccc3-c3ccccc32)cc1OC`, for which the Potency result is “inactive”.

For `Cc1ccc(S(=O)(=O)N(CC(=O)N2CCc3ccccc3C2)c2cccc(Cl)c2)cc1`, the Potency was 14.1 µM (active).

Consider `CCNC(=S)N1CCN(c2ncccn2)CC1`, for which the Potency result was “inactive”.

As to `COc1cc(C2C(C(=O)c3cccs3)=C(O)C(=O)N2CCN2CCOCC2)ccc1OCCC(C)C` (centres undefined), the Potency result is “inactive”.

In the case of `Cc1ccc(OC(=O)c2cc3ccccc3o2)cc1`, the Potency entry was “inactive”.

In the case of `Cc1cccc(Cn2c(SCCO)nc3c2c(=O)n(C)c(=O)n3C)c1`, the Potency entry is “inactive”.

Regarding `COc1cccc(/C=N/NC(=O)c2[nH]nc3c2CCc2ccccc2-3)c1O`, the Potency is 12.6 µM (active).

Regarding `CCc1cccc(NC(=O)CN(C)S(=O)(=O)c2ccc3[nH]c4c(c3c2)CCCC4)c1`, the Potency result was “inactive”.

On to `CC(/C=C/c1ccccc1)=N\NC(=O)C1CC1(C)c1ccccc1` (centres undefined), for which the Potency was 1.03 µM (active).

As to `Cc1noc(C)c1/C=N/Nc1ccc2ccccc2n1`, the Potency result is “inactive”.

On to `Nc1ncnc2c1cnn2C1CC(O)C(CO)O1` (centres undefined), for which the Potency entry was “inactive”.

Take `C/C(CC(=O)Nc1ccc(Cl)cc1)=N\NC(=O)C(=O)NCCO`: the Potency entry is “inactive”.

For the compound `CC(Sc1nncn1C)C(=O)NCCC1=CCCCC1` (centres undefined), the Potency entry was “inactive”.

Consider `Cc1cccc2cc3c(N)c(C(=O)N4CCCc5ccccc54)sc3nc12`, for which the Potency was 2.82 µM (active).

With `COc1ccc(C/C(N)=N/OC(=O)c2ccco2)cc1OC`, the Potency result is “inactive”.

For the compound `CC(Nc1nc(C(F)(F)F)nc2ccccc12)c1cccs1` (centres undefined), the Potency entry is “inactive”.

On to `CC(=O)CSc1nc(CCc2ccccc2)c(C#N)c(=O)[nH]1`, for which the Potency result was “inactive”.

`CC1(C)N=C(N)NC(Nc2ccc(Cl)cc2)=N1`: the Potency entry is “inactive”.

As for `COc1ccc(CC(=O)Nc2nc(-c3ccc(F)c(F)c3)cs2)cc1OC`, the Potency is 11.2 µM (active).

For `COC(=O)c1sc(N2CCN(Cc3ccccc3)CC2)nc1N`, the Potency result was “inactive”.

In the case of `Cc1cc(C)c2nc3nc(C)cc(C)c3c(N)c2c1`, the Potency was 12.6 µM (active).

As to `CN(c1ccccc1)S(=O)(=O)c1cccc(C(=O)NNC(=O)c2ccncc2)c1`, the Potency entry was “inactive”.

As to `O=C(c1c(Cl)nc2sccn12)N1CCCc2ccccc21`, the Potency result was “inactive”.

On to `O=C(Cc1ccccc1)Nc1cccc(NC(=O)c2ccccc2)c1`, for which the Potency entry was “inactive”.

As for `Cc1cc(F)ccc1NC(=S)NCCc1ccccc1`, the Potency result is “inactive”.

Consider `CCOC(=O)c1ccc(NC(=O)C2CCN(S(=O)(=O)c3ccc4c(c3)CCCC(=O)N4)CC2)cc1`, for which the Potency entry is “inactive”.

With `CSc1ccccc1N1CCN(CCCCCC(=O)NC2CCCc3ccccc32)CC1` (centres undefined), the Potency is 11.6 µM (active).

As to `CN(c1ccccc1)S(=O)(=O)c1cccc(NC(=O)Cc2c(F)cccc2Cl)c1`, the Potency is 11.2 µM (active).

`CCOC(=O)CC1C(=O)NCCN1c1nc2c(C)cccn2c(=O)c1/C=C1\SC(=S)N(C(C)CC)C1=O` (centres undefined): the Potency is 6.31 µM (active).

Consider `Cc1cc(C)nc(N/N=C/c2c(CO)cnc(C)c2O)n1`, for which the Potency result was “inactive”.

On to `Cc1cc(C)nc(Nc2cc([N+](=O)[O-])ccc2C)n1`, for which the Potency result was “inactive”.

With `Cc1nn(-c2ccc(N3CCCCC3)nn2)c(C)c1CCC(=O)NCc1ccc(F)cc1`, the Potency entry was “inactive”.

For `CN(c1cccc(NC(=O)Nc2ccc(Cl)cc2)c1)S(C)(=O)=O`, the Potency result is “inactive”.

Consider `COc1ccc(C(=O)Nc2cccc(/C=C(/CCC(=O)O)c3nc4ccccc4s3)c2)cc1`, for which the Potency result is “inactive”.

Consider `Cc1ccc(OCCSc2nc3ccc(NC(=O)COc4ccc(C)cc4)cc3s2)cc1`, for which the Potency entry is “inactive”.

Consider `N=C1c2ccccc2-c2ccccc21`, for which the Potency entry is “inactive”.

For `COC(=O)Nc1nc2ccc(Oc3ccc(NC(=O)Nc4cccc(Cl)c4)cc3)cc2[nH]1`, the Potency is 6.28 µM (active).

On to `O=C(c1cn(-c2ccccc2)nc1-c1cc2ccccc2oc1=O)N1CCOCC1`, for which the Potency result was “inactive”.

On to `O=C(NCC(c1ccco1)N1CCc2ccccc21)c1cccc(F)c1` (centres undefined), for which the Potency result is “inactive”.

Regarding `c1ccc(C(c2ccccc2)N2CCN(Cc3nnnn3C3CCCCC3)CC2)cc1`, the Potency is 11.6 µM (active).

With `CCS(=O)(=O)Nc1ccc(C2=NN(C(C)=O)C(c3cccs3)C2)cc1` (centres undefined), the Potency result is “inactive”.

As to `CS(=O)(=O)c1ccc(-c2nnc(NC(=O)c3ccc4c(c3)OCCO4)o2)cc1`, the Potency entry was “inactive”.

In the case of `CCOc1ccc(C(=O)Nc2cc(OC)ccc2OC)cc1`, the Potency entry was “inactive”.

For the compound `O=[N+]([O-])c1ccc(C=Nc2ccc(Cl)cc2Cl)s1`, the Potency was 16.4 µM (active).

As for `O=C(CSc1cccc2cccnc12)N/N=C/c1cccnc1`, the Potency entry was “inactive”.

Source of the values: PubChem BioAssay AID540256 (National Center for Advancing Translational Sciences (NCATS), 2011).
